# Source: PubChem BioAssay (several laboratories)
# SKKanGAS inh – SKKanGAS growth inhibition. 1.3% of 300,000 active. inhibition, % at 7.5 µM. AID 1662. S. pyogenes SKKanGAS, kanamycin growth, BacTiter-Glo, 6 h;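 active = mean replicate score, as percent of positive control median, at least 50; inconclusive = mean below 50 but one replicate at or above 50; inactive = mean and every replicate below 50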;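 also: strain carries kanamycin resistance gene driven by streptokinase promoter and grows in 40 µg/ml kanamycin; loss of luminescence reflects streptokinase promoter inhibition or plain growth inhibition; 0% = median of DMSO wells and 100% = positive control at its reference dose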
# tim23-1 inh – tim23-1 yeast growth inhibition. S. cerevisiae tim23-1 growth, BacTiter-Glo luminescence, 24 h. inhibition, % at 20 µM. 1.3% of 330,000 active. AID 463212;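 active = growth inhibition of the mutant yeast at or above 50%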;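 also: temperature-sensitive mutant grown at 25 °C; plate controls were DMSO-treated mutant yeast for no effect and medium wells lacking yeast for full effect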
# PfHsp90 set2 – growth inhibition of yeast expressing Plasmodium Hsp90; S. cerevisiae expressing PfHsp90, BacTiter-Glo ATP, 48 h; yeast lacking PDR1 and PDR3 efflux regulators; 0.32% of 310,000 active; AID 504621; inhibition, % at 9.4 µM;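 active = every replicate shows inhibition above about 80%, whatever the replicate mean, limit read from the data; inconclusive = mean inhibition reaches the set limit but some replicate falls short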;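 also: 0% = DMSO neutral controls and 100% = 20 µM radicicol positive controls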
# tim10-1 inh – growth inhibitors of tim10-1 mutant yeast; inhibition, % at 20 µM; 2.2% of 330,000 active; S. cerevisiae tim10-1 ts strain growth, BacTiter-Glo, 24 h;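 active = inhibition of at least 40%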;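 also: mutant grown at 25 °C; 0% = DMSO wells with yeast and 100% = wells holding no yeast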
# TIM10 inh – TIM10 yeast growth inhibition; S. cerevisiae TIM10 strain growth, BacTiter-Glo luminescence, 24 h; inhibition, % at 10 µM; 1.4% of 330,000 active;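 active = inhibition of 40% or more at the single tested concentration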;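 also: wild-type TIM10 isogenic control strain grown at permissive 25 °C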
# tim23-1 conf – tim23-1 yeast growth inhibition, confirmed; inhibition, % at 20 µM; S. cerevisiae tim23-1 growth, BacTiter-Glo luminescence, 24 h; shares compounds with tim23-1 inh; 83% of 4,400 active;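 active = inhibition above about 39% in either of two replicate wells at 20 µM, limit read from the data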;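 also: temperature-sensitive tim23-1 mutant grown at 25 °C; 0% = DMSO wells with yeast and 100% = medium wells without yeast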
# * hit, by the source's call; ? = inconclusive; · = no result shown. Rows were chosen to be rich in hits. Some 4.4% of all compounds tested hit in one or more screens of this group.
SMILES,SKKanGAS inh,tim23-1 inh,PfHsp90 set2,tim10-1 inh,TIM10 inh,tim23-1 conf
O=C(Cn1nc(-c2ccccc2)ccc1=O)N1CCC2(CC1)OCCO2,-2.3,-4.9,17.6,7.6,5.7,·
CC(=O)C1CCC2C3CCC4CC(O)CCC4(C)C3CCC12C (centres undefined),7.9,55.6*,12.2,34.4,11.4,49.1*
NC(N)=N/N=C/c1ccc(N(c2ccccc2)c2ccccc2)cc1,105.2*,70.7*,24.0,-27.4,22.4,27.3*
N#Cc1ccccc1Cn1cc(C(=O)c2cccs2)c2ccccc21,12.6,61.4*,4.8,8.0,22.3,12.7
CC1(C)CCCN1CCC(C(N)=O)(c1ccccc1)c1ccccc1,·,·,0.2,·,·,·
O=C(O)c1cn(Cc2ccccc2)nc1-c1ccccc1,1.3,18.7,·,3.4,6.6,·
O=Cc1cn(Cc2c(F)cccc2Cl)nc1-c1ccccc1,-5.4,55.0*,4.8,39.3,38.8,40.4*
COc1cccc(C2CC3C(=O)C=CC2N3Cc2ccccc2)c1 (centres undefined),10.8,54.6*,4.3,37.8,39.8,47.2*
CCc1ccc(-c2nn(Cc3ccccc3)cc2C=O)cc1,6.6,54.3*,-42.4,32.5,29.7,58.0*
Cc1ccc(S(=O)(=O)Oc2ccccc2C=C2C(=O)N(C)C(=O)N(C)C2=O)cc1,-0.3,72.9*,-3.6,32.8,38.4,75.4*
CC1CCC2C(C)C(=O)OC3OC4(C)CCC1C32OO4 (centres undefined),-7.0,24.9,-5.6,39.1,5.1,·
N#CC(C#N)=C(C#N)c1ccc(Nc2ccccc2)cc1,5.9,57.0*,-0.3,16.4,-21.0,20.4
CCC1(c2ccccc2)C(=O)NC(=S)NC1=O,·,·,15.4,·,·,·
CCC(C)(C)n1nnnc1C(c1cccs1)N1CC=C(c2ccc(F)cc2)CC1 (centres undefined),-3.3,57.0*,-3.7,21.1,39.5,51.9*
COC(=O)C1=C(c2ccc(OC(F)(F)F)cc2)C[C@@H]2CC[C@H]1N2C(=O)NCCCOC(C)C,·,22.5,-0.2,13.6,4.6,·
Cc1nc2cc(-c3ccccc3)nn2c(C)c1CCC(=O)N1CCC2(CC1)OCCO2,-6.9,13.7,·,24.0,28.6,·
O=c1c2ccccc2nc(/C=C/c2ccccc2O)n1-c1ccccc1O,16.9,8.9,-5.1,24.1,5.2,·
O=C(c1cccc([N+](=O)[O-])c1)C12CN3CN(CN(C3)C1)C2,2.7,-4.3,-1.3,-11.4,1.6,·
O=C(O)CN1C(=O)CN=C(c2ccccn2)c2cc(Cl)ccc21,-0.9,2.9,2.4,-4.7,-19.5,·
C=CCN1CC[C@]23c4c5ccc(O)c4OC2C(O)CC[C@@]3(O)[C@H]1C5 (some centres undefined),·,-5.8,·,-5.7,-0.6,·
COc1cc(/C=C/[N+](=O)[O-])ccc1OC(=O)c1cccnc1,7.3,84.5*,108.9*,-63.2,34.1,-25.3
O=c1c2ccccc2nc(/C=C/c2ccccc2F)n1-c1ccccc1O,24.3,54.2*,8.3,29.9,32.7,48.5*
O=Cc1cn(Cc2ccc(Br)cc2)c2ccccc12,22.6,59.5*,-53.4,26.9,24.5,39.0
NS(=O)(=O)c1ccc(N=Cc2c(O)n(C3CCCCC3)c(=O)n(C3CCCCC3)c2=O)cc1,50.6*,51.8*,-6.4,24.0,32.2,46.0*
CN1C(=O)C(=Cc2ccccc2OCc2ccc(Cl)cc2)C(=O)N(C)C1=O,3.5,66.7*,8.4,18.3,24.2,79.5*
SMILES,SKKanGAS inh,tim23-1 inh,PfHsp90 set2,tim10-1 inh,TIM10 inh,tim23-1 conf
C=C1C2C[C@@]3([C@@H]1O)[C@@H](C[C@@H]2O)[C@@]12C4[C@@H]3C[C@@H]1[C@@](C)(CC[C@@H]2O)CN4CC,·,-16.5,-2.0,13.3,10.0,·
COC(=O)C1=C(c2ccc(F)cc2OCc2ccccc2)C[C@@H]2CC[C@H]1N2C(=O)NC1Cc2ccccc2C1,·,21.0,7.5,13.2,-6.6,·
c1ccc(CCn2nnnc2CN2CCC(n3nnc4ccccc43)CC2)cc1,-13.1,20.1,43.5,32.4,8.9,·
C=CCN1C(=O)/C(=C/c2ccc(Br)s2)C(=O)NC1=S,-0.1,55.8*,?,21.4,17.1,72.5*
COC(=O)C1=C(c2cccc(C#N)c2)C[C@@H]2CC[C@H]1N2C(=O)NCCOc1ccccc1Cl,·,18.8,-18.3,5.3,3.1,·
O=c1c2ccccc2nc(-c2ccccc2)n1-c1ccccc1,1.3,26.9,3.8,22.9,22.1,·
N#CC1(c2ccccc2)CCN(C2CC(=O)N(c3cccc(F)c3)C2=O)CC1 (centres undefined),1.1,12.9,4.8,6.1,-0.6,·
CCCCCCCCc1ccc(O)cc1,·,50.5*,19.9,16.5,-1.5,39.5*
